Results reported in paper PMC5540273 (PLoS ONE, 2017).

Columns and labels:
Details in all cases: concentration: 1 μM, replicates: in singlicate; n = 1
CDKL3 = tested on: CDKL3
CDKL5 = tested on: CDKL5
CHEK1 = tested on: CHEK1
CHEK2 = tested on: CHEK2
CIT = tested on: CIT
CLK1 = tested on: CLK1
CLK2 = tested on: CLK2
CLK3 = tested on: CLK3
CLK4 = tested on: CLK4
CSF1R-autoinhibited = tested on: CSF1R-autoinhibited
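Also: KINOMEscan kinase panel screen.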

## Cn1c(=O)c(F)c(Nc2ccc(I)cc2F)c2c(=O)n(OC[C@H](O)CO)cnc21
CDKL3
  %Inh: 7%
CDKL5
  %Inh: 0%
CHEK1
  %Inh: 0%
CHEK2
  %Inh: 0%
CIT
  %Inh: 17%
CLK1
  %Inh: 7%
CLK2
  %Inh: 16%
CLK3
  %Inh: 17%
CLK4
  %Inh: 0%
CSF1R-autoinhibited
  %Inh: 0%

## Cc1nnc(-c2ccc(C)c(-c3ccc(C(=O)O)cc3)c2)o1 [GW608005]
CDKL3
  %Inh: 0%
CDKL5
  %Inh: 0%
CHEK1
  %Inh: 5%
CHEK2
  %Inh: 0%
CIT
  %Inh: 32%
CLK1
  %Inh: 10%
CLK2
  %Inh: 0%
CLK3
  %Inh: 0%
CLK4
  %Inh: 0%
CSF1R-autoinhibited
  %Inh: 0%

## Cc1cccc(-c2cc(-c3c[nH]nc3-c3ccccn3)ccn2)c1 [GW679395]
CDKL3
  %Inh: 0%
CDKL5
  %Inh: 0%
CHEK1
  %Inh: 0%
CHEK2
  %Inh: 0%
CIT
  %Inh: 45%
CLK1
  %Inh: 18%
CLK2
  %Inh: 2%
CLK3
  %Inh: 0%
CLK4
  %Inh: 6%
CSF1R-autoinhibited
  %Inh: 0%

## COc1cc2ncn(-c3cc(OCc4ccncc4Br)c(C(N)=O)s3)c2cc1OC [GW854278]
CDKL3
  %Inh: 0%
CDKL5
  %Inh: 0%
CHEK1
  %Inh: 0%
CHEK2
  %Inh: 10%
CIT
  %Inh: 3%
CLK1
  %Inh: 10%
CLK2
  %Inh: 38%
CLK3
  %Inh: 0%
CLK4
  %Inh: 0%
CSF1R-autoinhibited
  %Inh: 0%

## COc1cc2ncn(-c3cc(OCc4ccncc4)c(C(N)=O)s3)c2cc1OC [GSK336313]
CDKL3
  %Inh: 0%
CDKL5
  %Inh: 2%
CHEK1
  %Inh: 0%
CHEK2
  %Inh: 0%
CIT
  %Inh: 10%
CLK1
  %Inh: 42%
CLK2
  %Inh: 5%
CLK3
  %Inh: 0%
CLK4
  %Inh: 0%
CSF1R-autoinhibited
  %Inh: 0%

## CN(C)c1cc(-c2ccc3c(N)n[nH]c3c2)nc(N)n1 [GSK2219329]
CDKL3
  %Inh: 0%
CDKL5
  %Inh: 0%
CHEK1
  %Inh: 0%
CHEK2
  %Inh: 0%
CIT
  %Inh: 23%
CLK1
  %Inh: 45%
CLK2
  %Inh: 12%
CLK3
  %Inh: 0%
CLK4
  %Inh: 51%
CSF1R-autoinhibited
  %Inh: 0%

## COC(=O)c1c(-c2ccccc2)c2cc(Br)ccc2c(=O)n1Cc1ccc(S(C)(=O)=O)cc1
CDKL3
  %Inh: 22%
CDKL5
  %Inh: 26%
CHEK1
  %Inh: 0%
CHEK2
  %Inh: 23%
CIT
  %Inh: 23%
CLK1
  %Inh: 0%
CLK2
  %Inh: 14%
CLK3
  %Inh: 0%
CLK4
  %Inh: 13%
CSF1R-autoinhibited
  %Inh: 7%

## CCS(=O)c1ccc(-c2coc3ccc(-c4nnc(C)o4)cc23)cc1 (centres unmarked)
CDKL3
  %Inh: 0%
CDKL5
  %Inh: 0%
CHEK1
  %Inh: 0%
CHEK2
  %Inh: 0%
CIT
  %Inh: 2%
CLK1
  %Inh: 0%
CLK2
  %Inh: 0%
CLK3
  %Inh: 0%
CLK4
  %Inh: 5%
CSF1R-autoinhibited
  %Inh: 8%
